Screening results as filed in PubChem BioAssay.
CtBP-E1A inh: inhibitors of CtBP/E1A interaction; AlphaScreen GST-E1A/His-CtBP binding, 1536-well; active compounds read low; activity change, % (concentration not given with the values); 340,000 tested, 0.49% active; AID 651724; in the data active means activity change below about -65%; inconclusive means mostly about -30% to -63%
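Protein mix (5X: 125 nM each GST-E1A, His-CtBP) was incubated with pinned compound 2 h at 37 deg C in dark, in 50 mM Tris pH 8.0 buffer with 300 mM NaCl. Glutathione donor and nickel acceptor beads followed; AlphaScreen signal read after 1 h.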
TDP1 inh: blocks human tyrosyl-DNA phosphodiesterase 1. Q9NUW8. recombinant TDP1, AlphaScreen DNA substrate cleavage. Potency, µM (top dose mostly 130 µM), for inactives: at the highest dose activity change, negative = inhibition, usual class: inhibitors. 350,000 tested, 0.28% active. AID 485290; further: potency means the concentration at half of the fitted maximal effect; nearly all actives have a fitted effect of over 40% in size
Target sequence (Q9NUW8 whole entry, looked up): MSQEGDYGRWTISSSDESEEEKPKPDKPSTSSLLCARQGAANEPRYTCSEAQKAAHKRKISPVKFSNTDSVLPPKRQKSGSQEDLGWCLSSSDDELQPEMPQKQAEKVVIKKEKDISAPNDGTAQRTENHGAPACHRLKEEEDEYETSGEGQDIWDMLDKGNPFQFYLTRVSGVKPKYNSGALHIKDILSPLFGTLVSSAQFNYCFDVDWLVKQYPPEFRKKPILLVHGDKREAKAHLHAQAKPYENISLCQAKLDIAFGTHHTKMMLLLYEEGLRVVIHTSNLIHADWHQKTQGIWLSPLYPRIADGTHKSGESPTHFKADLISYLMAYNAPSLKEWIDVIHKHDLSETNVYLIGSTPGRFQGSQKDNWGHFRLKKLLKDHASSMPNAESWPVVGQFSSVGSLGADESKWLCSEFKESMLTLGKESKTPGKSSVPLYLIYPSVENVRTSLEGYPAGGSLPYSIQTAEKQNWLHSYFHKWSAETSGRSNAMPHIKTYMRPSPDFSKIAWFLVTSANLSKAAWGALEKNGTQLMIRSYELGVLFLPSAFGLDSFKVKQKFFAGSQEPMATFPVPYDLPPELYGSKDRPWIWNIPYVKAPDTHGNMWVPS
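Tdp1 1 nM final; 15 min RT w/ cpd; substrate 15 nM, 5 min; beads 10 ug/ml, 10 min; AlphaScreen read. Neg ctrl: no enzyme.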
IL1B secr inh: inhibitors of inflammasome signaling (IL-1 beta secretion) | THP-1 LPS/ATP IL-1B secretion, AlphaLISA, 16 h; active compounds read low | activity change, % at 57.5 µM | 360,000 tested, 4.7% active | AID 743279; in the data active means activity change below about -50%; inconclusive means mostly about -30% to -49%
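Secreted IL-1B measured by AlphaLISA bead assay after 16 h compound exposure of THP-1 cells; compounds (final up to 57.5 uM) added 1 h before LPS (250 ng/mL) and ATP (1.25 mM) stimulation; lower signal means less secretion.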
Six1-Eya2 blk: blocks human Six1 binding to Eya2; activity change, % (test concentration not listed); AID 651725; AlphaScreen GST-Six1/His-Eya2 binding, biochemical; active compounds read low; 360,000 tested, 0.56% active; Q15475+O00167; in the data active means activity change below about -65%; inconclusive means mostly about -30% to -63%
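GST-Six1 + His-Eya2 (5X stock: 250/500 nM); Tris pH 8.0, 300 mM NaCl, 0.05% BSA, 0.02% Tween 20; GSH donor/Ni acceptor beads; 1 h 37 °C dark; AlphaScreen readout.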
DT40 TDP1 CPT: DT40-hTDP1 cell growth loss with CPT; chicken DT40 Tdp1-/-;hTDP1 cells + 20 nM CPT, ATP luminescence, 48 h; Potency, µM (highest dose often 46.2 µM), without a hit: at the highest dose activity change, negative = growth inhibition, hits mostly inhibitors; 420,000 tested, 12% active; AID 686979; further: potency means the concentration at half of the fitted maximal effect; nearly all actives have a fitted effect of over 55% in size
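Chicken DT40 Tdp1-/- cells stably complemented with human TDP1 were seeded at 400 cells/well in medium containing 20 nM camptothecin, exposed to pin-transferred compounds, and grown at 37 °C for at least 48 hr. Viability was read as ATP luminescence.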
DT40 TDP1 no CPT: qHTS for Inhibitors of human tyrosyl-DNA phosphodiesterase 1 (TDP1): qHTS in cells in absence of CPT; DT40 Tdp1-/- hTDP1 cells, no CPT, ATP luminescence, 48 h; Potency, µM (doses to about 46.2 µM), inactives show top-dose activity change, negative = growth inhibition, usual class: inhibitors; 420,000 tested, 15% active; AID 686978, 2013; further: potency means the concentration at half of the fitted maximal effect; nearly all actives have a fitted effect of over 55% in size
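A cellular qHTS used chicken DT40 cells lacking endogenous Tdp1 but carrying stably transfected human TDP1. Compounds were applied without camptothecin, and cell growth kinetics were judged by ATP-dependent luminescence after ≥48 hr.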
* hit, by the source's call; ? = inconclusive; nt = not tested or not shown; [ ] = another dose, or the depositor's remark. The list is not random: actives were taken first. Their share in the collection is about 18%. Unless noted, the call rests on the fitted dose curve; in most records, active means well fitted curve in the direction sought with a large enough effect; inconclusive means small, poorly fitted or top-dose-only effect, or another doubt; inactive means no such curve, though single readings can be large; an effect the other way counts as inactive or inconclusive. On the % scale 0 is the no-effect control and ±100 the full control effect.

SMILES	CtBP-E1A inh	TDP1 inh	IL1B secr inh	Six1-Eya2 blk	DT40 TDP1 CPT	DT40 TDP1 no CPT
CCOC(=O)c1ccc(NC(=O)COc2cccc3c(=O)n(C)ccc23)cc1	nt	8%	nt	nt	21µM*	18µM*
COC(=O)CN(c1nc(C)c(Br)c(OC)n1)S(=O)(=O)c1ccc(C)cc1	-5	2%	-12	-5	-15%	-20%
CCOc1ccc(CNC(=O)C2CCCN(c3nc4c(C)cc(C)cc4s3)C2)cc1 (configuration not stated)	nt	-1%	nt	nt	18µM*	?
COc1ccc2nc(Nc3ccc4c(c3)OCO4)sc2c1	-2	2%	?	-1	-15%	-16%
C=CCC1(CC=C)CCCN1C(=O)C1CCC(=O)N(CCc2ccc(OC)cc2)C1 (configuration not stated)	nt	2%	-4	4	12µM*	10µM*
Cc1cc(C)c(NC(=S)N(CCN(C)C)C(C)c2cccnc2)c(C)c1 (configuration not stated)	-7	0%	-8	1	23%	-3%
CC(=O)Nc1cccc(-c2ccnc3c2CC(C(=O)NCc2cccs2)O3)c1 (configuration not stated)	0	nt	47	-7	0.92µM*	0.65µM*
Cc1nn2c(=O)cc(COC(=O)c3ccc(NC(=O)c4cccs4)cc3)nc2s1	nt	-4%	nt	nt	16µM*	15µM*
COC(=O)c1cc(=O)n(Cc2ccco2)c(=Nc2ccc(F)c(Cl)c2)s1	-4	10%	-105*	-8	16µM*	13µM*
CC1=CC(=O)C2=C(C)C[C@@H]3OC(=O)[C@@H](C)[C@H]3C=C12	nt	7%	nt	nt	9%[9.04 µM]	7%[9.04 µM]
CC(=O)N1c2ccc([N+](=O)[O-])cc2NC(=O)CC1C (configuration not stated)	-5	0%	2	6	-3%	-8%
CCn1c(C)nc2cc(C(=O)NNC(=S)Nc3ccc(F)cc3)ccc21	-3	7%	-11	4	1%	13%
COc1cc(F)ccc1-c1csc(C(C)(NC(C)=O)c2ccccc2)n1 (configuration not stated)	-8	nt	-6	2	12µM*	5.2µM*
Cc1ccccc1CN1C(=O)c2ccccc2Sc2ccc(C(=O)NCCN3CCOCC3)cc21	-9	7%	-25	-1	?	23µM*
COc1cc(NC(=O)CNc2cccc(S(=O)(=O)N3CCOCC3)c2)cc(OC)c1	-13	4%[0.505 µM]	-4	-6	?	?
O=C(NNc1cc(Cl)cc(Cl)c1)c1cccs1	0	5%	-15	4	?	18µM*
C/C(=N\NC(=S)Nc1cccc(C)c1)c1cc2ccccc2o1	15	10%	5	-16	?	?
CC(=O)NCCNC(=O)C1Cc2c(-c3cccc(NC(C)=O)c3)ccnc2O1 (configuration not stated)	7	nt	16	0	0%	1%
CCOC(=O)C1CCCN(C(=O)c2ccc(NC(=O)CC3SC(N4CCCC4)=NC3=O)cc2)C1 (configuration not stated)	7	1%	25	-4	-8%	-17%
Cc1occc1-c1nnc(SCC(=O)Nc2ccccc2N2CCCCC2)n1C	-16	2%	-53*	-17	18µM*	18µM*
COc1ccccc1CNCC(=O)Nc1cc(S(=O)(=O)N2CCCCCC2)ccc1Cl	-1	1%	-8	-1	?	?
COc1ccc(NC(=O)CC2C(=O)N(c3ccc(OC)cc3)C(=O)N2CCC2=CCCCC2)cc1 (configuration not stated)	nt	6%	nt	nt	?	?
CCc1nc(SCC(=O)N2c3ccccc3CC2C)c2c(C)c(C)sc2n1 (configuration not stated)	14	1%	?	-3	9.2µM*	10µM*
COc1ncc2nc(CCc3ccccc3)c(=O)n(Cc3ccc(F)cc3)c2n1	nt	nt	nt	nt	?	23µM*
Oc1ccc(/C=N/Nc2nc(N3CCCCCC3)nc(N3CCCCCC3)n2)c(O)c1	-3	5%	-99*	-11	?	?
CCN(C(=O)C1CCN(S(=O)(=O)c2ccc3c(c2)CCCN3C(C)=O)CC1)c1cccc(C)c1	nt	-7%	nt	nt	?	23µM*
